Experimental data: PubChem BioAssay (NCI)
Compounds without any hit were thinned out: in the full panel of roughly 79,000, 15% have a hit. Unmarked numbers belong to inactive results. Activity calls are given as the source filed them. Rule as the data show it: active = growth inhibition above about 70%; inactive = the rest.

What was measured:
[1] = NCI Yeast Anticancer Drug Screen. Data for the rad50 strain (AID 155);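 also: 0% = growth of vehicle-only cultures of the same strain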; settings: S. cerevisiae rad50 strain growth inhibition, active compounds read high
Summary of the method: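 Cells are treated with compound, grown, and their growth is then scored against vehicle-only cultures of the same repair-deficient yeast strain.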

[2] = NCI Yeast Anticancer Drug Screen. Data for the mec2-1 strain (AID 157); settings: S. cerevisiae mec2-1 strain, active compounds read high
Summary of the method: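 Vehicle-treated cultures served as reference for growth inhibition of compound-exposed mec2-1 yeast.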

[3] = NCI Yeast Anticancer Drug Screen. Data for the sgs1 mgt1 strain (AID 161);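 also: 0% = growth of cultures given vehicle only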; settings: S. cerevisiae sgs1 mgt1 strain, active compounds read high
Summary of the method: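 Read-out: growth inhibition vs vehicle controls. Cells: mutant yeast strain deficient in DNA damage repair.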

[4] = NCI Yeast Anticancer Drug Screen. Data for the cln2 rad14 strain (AID 165);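 also: 0% = growth equal to vehicle treated cultures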; settings: S. cerevisiae cln2 rad14 strain, active compounds read high
Summary of the method: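 Each compound was tested on cln2 rad14 yeast. Inhibition of growth was calculated against vehicle-exposed controls.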

[5] = NCI Yeast Anticancer Drug Screen. Data for the bub3 strain (AID 167); settings: S. cerevisiae bub3 mutant strain, active compounds read high
Summary of the method: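 Part of a panel of yeast mutants defective in DNA damage repair or cell cycle regulation. Each strain is grown with compound, and inhibition is calculated relative to solvent-treated cultures.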

[6] = NCI Yeast Anticancer Drug Screen. Data for the mlh1 rad18 strain (AID 175); settings: S. cerevisiae mlh1 rad18 strain growth inhibition, active compounds read high
Summary of the method: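 Vehicle-treated cultures served as the reference for growth inhibition in a yeast strain carrying DNA damage repair alterations exposed to each compound.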

[7] = at 5.0 µM (retest, dose inferred, filed as 0.5)
[8] = at 50.0 µM (retest, dose inferred, filed as 5.0)

| Compound | growth inhibition [1, 7] | growth inhibition [1, 8] | growth inhibition ([1]; at 50.0 µM) | growth inhibition [2, 7] | growth inhibition [2, 8] | growth inhibition ([2]; at 50.0 µM) | growth inhibition [3, 7] | growth inhibition [3, 8] | growth inhibition ([3]; at 50.0 µM) | growth inhibition [4, 7] | growth inhibition [4, 8] | growth inhibition ([4]; at 50.0 µM) | growth inhibition [5, 7] [%] | growth inhibition [5, 8] | growth inhibition ([5]; at 50.0 µM) | growth inhibition [6, 7] | growth inhibition [6, 8] | growth inhibition ([6]; at 50.0 µM) |
| --- | --- | --- | --- | --- | --- | --- | --- | --- | --- | --- | --- | --- | --- | --- | --- | --- | --- | --- |
| O=C(Oc1ccc(S(=O)(=O)F)cc1F)c1ccccc1Cl | 5% | 99% (active) | 99.2% (active) | 5% | 99% (active) | 99.5% (active) | -2% | 99% (active) | 99.3% (active) | -10% | 99% (active) | 99% (active) | 6 | 99% (active) | 99.4% (active) | 21% | 99% (active) | 98.7% (active) |
| CC(C)NC1CC2CCCCC2CC1c1ccccc1 (configuration not stated) | 1% | 51% | 79.8% (active) | 4% | 25% | 83.3% (active) | 10% | 68% | 90.9% (active) | 3% | 57% | 82.3% (active) | 17 | 53% | 82.4% (active) | 20% | 74% (active) | 88.8% (active) |
| CC1(Br)Cc2ccccc2C1=O (configuration not stated) | 3% | 43% | -2.2% | 4% | 33% | 37.2% | 2% | 31% | 42.3% | 1% | 16% | -35% | -2 | 36% | 70% (active) | 4% | 34% | 20.4% |
| CN=C(N)N/N=C(\C)c1ccc2sc3ccc(/C(C)=N/NC(N)=NC)cc3c2c1 | 49% | 55% | 74.7% (active) | -4% | -2% | 24.5% | 23% | 14% | 13% | 17% | 7% | 20.8% | 24 | 20% | -8.5% | 14% | 17% | 30.2% |
| O=[N+]([O-])O.c1ccc([As+](c2ccccc2)(c2ccccc2)c2ccccc2)cc1 | 26% | 96% (active) | 97% (active) | 43% | 99% (active) | 97.9% (active) | 21% | 98% (active) | 97% (active) | 7% | 92% (active) | 97.6% (active) | 16 | 97% (active) | 97% (active) | 24% | 96% (active) | 95.8% (active) |
| CN1C(=O)C2(C)SSC1(C)C(=O)N2C | 45% | 95% (active) | 97.2% (active) | 27% | 95% (active) | 93.8% (active) | 43% | 96% (active) | 97.5% (active) | 10% | 85% (active) | 87.7% (active) | 17 | 93% (active) | 95.5% (active) | 57% | 97% (active) | 98.6% (active) |
| N#CCC[CH2][Sn]([Br])([Br])[c]1ccccc1 | 3% | 72% (active) | 43.9% | 23% | 22% | 80.1% (active) | 49% | 49% | 6% | 2% | 11% | 34.5% | -6 | 18% | 89.4% (active) | 8% | 58% | 36.5% |
| COc1ccc(CN2CCCN(Cc3ccc(OC)cc3OC)C2c2ccc(N(CCCl)CCCl)cc2)c(OC)c1 | 2% | 49% | 71% (active) | -9% | 8% | 22.8% | -5% | 42% | 60.8% | -8% | 43% | 30.3% | -8 | -3% | 5.25% | 55% | 95% (active) | 53.9% |
| ClCCN1CCOCC1 | 95% (active) | 97% (active) | 98% (active) | 94% (active) | 99% (active) | 98.8% (active) | 89% (active) | 98% (active) | 98.3% (active) | 71% (active) | 98% (active) | 95.8% (active) | 34 | 98% (active) | 98.1% (active) | 91% (active) | 98% (active) | 98.8% (active) |
